Source: PubChem BioAssay (NCATS)
Results filed as inconclusive are left out. A call without a number means that no potency is given here. Activity calls are given as the source filed them. Calls follow the shape of the dose curve; as a rule, active = well fitted curve in the direction sought with a large enough effect; inconclusive = small, poorly fitted or top-dose-only effect, or another doubt; inactive = no such curve, though single readings can be large; an effect the other way counts as inactive or inconclusive.

Key:
[1] = qHTS assay to identify small molecule inhibitors of chordoma cells - UCH-1 (AID 1259355); also: nearly all actives have a fitted effect of over 55% in size; as to potency: series mostly up to about 46 µM
Outline: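 Screening used approved and investigational drugs in 15-point titration against 800 seeded cells per well. A fixed combination of auranofin with camptothecin, doxorubicin, rubitecan and topotecan followed compound addition, and growth was scored by CellTiter-Glo after 48hr.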

[2] = qHTS assay to identify small molecule inhibitors of chordoma cells - UCH-2 (AID 1259356)
Potency is read from the fitted curve at half-maximal effect.

| Structure (SMILES) | Potency [1] | Potency [2] |
| --- | --- | --- |
| Cc1ccccc1 | inactive | inactive |
| CC[C@@H](C(=O)O)[C@@H]1O[C@@H]([C@@H](C)[C@H](O)[C@H](C)C(=O)[C@H](CC)[C@H]2O[C@]3(C=C[C@@H](O)[C@]4(CC[C@@](C)([C@H]5CC[C@](O)(CC)[C@H](C)O5)O4)O3)[C@H](C)C[C@@H]2C)[C@@H](C)C[C@@H]1C | 3.55 µM (active) | 8.2 µM (active) |
| CO[C@@H]1[C@@H](O[C@@H]2O[C@H](C)[C@@H](O[C@H]3C[C@@](C)(O)[C@@H](O)[C@H](C)O3)[C@H](N(C)C)[C@H]2O)[C@@H](CC=O)C[C@@H](C)[C@@H](O[C@@H]2CC[C@H](N(C)C)[C@@H](C)O2)/C=C/C=C/C[C@@H](C)OC(=O)C[C@H]1O | inactive | inactive |
| COCC(=O)Nc1cc(Sc2ccccc2)ccc1N=C(NC(=O)OC)NC(=O)OC | inactive | inactive |
| COC(=O)CCC(=O)CN | inactive | inactive |
| O=C(O)CN(CCN(CC(=O)O)CC(=O)O)CC(=O)O | inactive | inactive |
| Cc1ccccc1OCC(O)CNCCOc1ccc(C(N)=O)cc1 (stereo not drawn) | inactive | inactive |
| C#C[C@]1(O)CC[C@H]2[C@@H]3CCC4=CCCC[C@@H]4[C@H]3C(=C)C[C@@]21CC | inactive | inactive |
| CC[C@H]1OC(=O)[C@H](C)[C@@H](O[C@H]2C[C@@](C)(OC)[C@@H](O)[C@H](C)O2)[C@H](C)[C@@H](O[C@@H]2O[C@H](C)C[C@H](N(C)C)[C@H]2O)[C@](C)(O)C[C@@H](C)/C(=N\OCOCCOC)[C@H](C)[C@@H](O)[C@]1(C)O | inactive | inactive |
